Screening data: PubChem, Paczesny and Yang Labs, IUPUI and University of Michigan
Only a selection was taken, and hits are over-represented in it overall.
ST2 IL33 inh – blocks human ST2 binding to IL-33. Q01638. AlphaLISA ST2-Fc/biotin-IL-33 interaction, 1 h. inhibition, % for hits at 17 µM. 78,000 compounds, 2.3% hits; in the data active means inhibition above about 30%
Target sequence (Q01638 whole entry, looked up): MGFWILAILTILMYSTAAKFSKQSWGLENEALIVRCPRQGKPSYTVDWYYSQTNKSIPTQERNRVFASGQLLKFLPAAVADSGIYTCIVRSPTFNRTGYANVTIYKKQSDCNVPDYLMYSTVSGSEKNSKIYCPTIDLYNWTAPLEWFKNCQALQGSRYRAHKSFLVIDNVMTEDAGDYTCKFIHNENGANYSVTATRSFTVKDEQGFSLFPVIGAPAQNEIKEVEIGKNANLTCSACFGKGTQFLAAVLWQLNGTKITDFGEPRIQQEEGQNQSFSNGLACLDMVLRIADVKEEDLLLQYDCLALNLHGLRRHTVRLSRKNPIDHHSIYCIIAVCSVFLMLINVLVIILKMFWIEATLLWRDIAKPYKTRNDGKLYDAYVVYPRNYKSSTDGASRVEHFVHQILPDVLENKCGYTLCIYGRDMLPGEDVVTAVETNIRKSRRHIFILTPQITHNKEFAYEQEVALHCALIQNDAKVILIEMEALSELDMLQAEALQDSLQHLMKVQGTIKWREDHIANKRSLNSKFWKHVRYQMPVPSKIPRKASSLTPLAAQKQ
A number is an active result; 0 = inactive; ! = not confirmed by another sample.

SMILES	ST2 IL33 inh
CC(C)Oc1ccc(C(=O)Nc2cccc(-c3nc4ncccc4o3)c2)cc1	0
O=C(NC1CCCCCCC1)C1CCCN1S(=O)(=O)c1cccc2nsnc12 (stereo not drawn)	33.0%
CC(C)Cc1ccc(S(=O)(=O)NCCC2=CCCCC2)cc1	0
NC(=O)CSc1oc(-c2ccccc2)nc1S(=O)(=O)c1ccc(Cl)cc1	0
CC(=O)N1CCC(N2CCCC2C(=O)Nc2ccc(-c3cccc(F)c3)cc2)CC1 (stereo not drawn)	0
CCn1c(CN2CCC(c3cc(C(C)C)n[nH]3)CC2)nc2ccccc21	0
Oc1ccccc1C1=Nc2ccccc2N=C(c2ccccc2)C1	0
Cc1ccc(Cl)cc1N1C(=O)c2c(C)nc3ccccc3c2C1=O	31.0%
CC(C)CCNC(=O)CN1C(=O)c2ccccc2S1(=O)=O	0
CCOC(=O)C1(Cc2cccc(Cl)c2)CCCN(Cc2nccn2CC)C1 (stereo not drawn)	0
Cc1cc(C)cc(NC2=NC3CS(=O)(=O)CC3S2)c1 (stereo not drawn)	0
COc1ccccc1Cc1noc(COc2cccc(C)c2C)n1	0
CC(C)c1cc(C2CCCN2C(=O)c2cnn3c2CCCC3)no1 (stereo not drawn)	32%
COc1ccc(-c2cnnc(NC(C)Cn3nc(C)cc3C)n2)cc1 (stereo not drawn)	0
Cc1ccc(NS(=O)(=O)c2ccc(Cl)s2)cc1	0
N=C1S/C(=C\c2ccc(N3CCOCC3)cc2)C(=O)N1c1ccc(Br)cc1	32.0%
COc1cccc(C2C(C#N)=C(N)Oc3c2c(=O)n(C)c(=O)n3C)c1 (stereo not drawn)	0
O=C1c2ccccc2C(=O)N1CN(C(=O)c1ccccc1)c1ccc(F)cc1	77%
COc1ccccc1NS(=O)(=O)c1cc([N+](=O)[O-])ccc1C	0
CC(C)(C)C1CCc2c(sc(NC(=O)c3cccs3)c2C(=O)N2CCC(C(N)=O)CC2)C1 (stereo not drawn)	0
O=C(Cn1c(=O)n(-c2ccc(F)c(Cl)c2)c(=O)c2sccc21)NCc1ccco1	0
Cc1noc(C)c1C1CCCN1C(=O)c1cnn2ccn(C)c12 (stereo not drawn)	0
CN(Cc1cc2n(n1)CCNC2)Cc1n[nH]c2c1CCCCC2	0
N#C/C(=C\c1ccccc1)c1nc(-c2ccccc2)cs1	65.0%
CCN(CC)C(=O)Cc1cn(C)c2ccccc12	0
SMILES	ST2 IL33 inh
COc1ccc(/C=C2\C(=O)Nc3ccc(Br)cc32)cc1O	0
COc1cc(/C=C(\C#N)c2nc(-c3ccc(Br)cc3)cs2)ccc1O	33%
COc1ccc(C2C(=O)N(C3CCCCC3)CC(=O)N2Cc2cccs2)cc1 (stereo not drawn)	0
Cc1ccc(S(=O)(=O)N=C(Nc2ccccn2)c2ccccc2)cc1	0
Cc1ccc(Cn2c(CNC(=O)C(C)Cn3ccnc3C)nc3cccnc32)cc1 (stereo not drawn)	0
C=CCNC(=O)C(=O)Nc1cccc(Br)c1	0
NNc1nnc2c(n1)[nH]c1ccccc12	31.0%
Cc1ccc(COc2ccc3c4c(c(=O)oc3c2)CCC4)cc1	0
Cc1ccccc1NS(=O)(=O)c1ccc(NS(=O)(=O)c2ccc(F)cc2)cc1	0
O=C(Nc1ccccc1[N+](=O)[O-])C1=C(O)CCn2c1nc1ccccc12	34.0%
COc1ccc(CC2(C)OC(c3ccc([N+](=O)[O-])cc3)=NN2C(C)=O)cc1 (stereo not drawn)	49.0%
O=C1N=C(N2CCOCC2)S/C1=C/c1ccc(-c2ccccc2)o1	34%
Cc1cc(C)c2nc(NC(=O)c3cc(=O)c4ccccc4o3)sc2c1	0
COc1cc(C=C2C(=O)OC(C)(C)OC2=O)cc(Cl)c1O	0
O=C(c1ccc([N+](=O)[O-])cc1)c1ccc(Cl)c(Cl)c1	58%
N#Cc1cc2c(=O)n3ccccc3nc2n(CCCn2ccnc2)c1=N	31%
CC(C)c1ccc(NC(=O)O[C@@H]2CO[C@H]3[C@@H]2OC[C@@H]3NC(=S)Nc2ccccc2)cc1	0
COc1cc(-c2cc(=O)c3ccccc3o2)ccc1O	0
CNc1ncccc1CN(Cc1ccccc1)Cc1nccs1	0
O=C(CN1CCN(Cc2ccc(F)cc2Cl)C1=O)N1CCCC1	0
COc1cc2[nH]cc(C(=O)c3ccc(F)cc3)c(=O)c2cc1OC	0
O=C(NCCc1c[nH]c2ccccc12)c1ccc2c(=O)n(CCc3ccccc3)c(=O)[nH]c2c1	0
OCC1(CNC2CCC3(CCNCC3)CC2)CCOCC1	0
O=C1CN(C(=O)c2csc3c2CCCC3)CC(OCc2ccccn2)CN1Cc1ccccc1 (stereo not drawn)	0
O=C(NCc1ccccc1)c1ccc2nc3sc4c(c3c(=O)n2c1)CCCC4	0
SMILES	ST2 IL33 inh
O=C1c2ccccc2C(=O)C1C1=Nc2ccccc2NC(c2ccccc2)C1 (stereo not drawn)	31%!
COc1ccc(C(=O)OC(C)C(O)c2ccc(OC)cc2)cc1 (stereo not drawn)	0
CCNC(=O)[C@@H]1C[C@H](N)CN1C(=O)c1cccc2cc(C)oc12	0
O=C1N=c2ccc(Cl)cc2=C1c1sc(Nc2ccc(Cl)cc2)nc1O	44.0%
O=C(c1c[nH]c2ccc(S(=O)(=O)Nc3ccccc3F)cc2c1=O)N1CCc2ccccc21	0
CCOc1cccc(C(Nc2ccccn2)c2ccc3ccc(C)nc3c2O)c1O (stereo not drawn)	0
Cc1nc2c(c(=O)n1C)CCN(C(=O)Nc1ccc3c(c1)OCO3)CC2	0
CCC(NC(=O)c1cnc(-c2cccnc2)nc1)c1nc(C)c(C)s1 (stereo not drawn)	0
C=CCn1c(CCNC(=O)CC)nc2ccccc21	0
CCCCN(C)CCCNC(=O)CN1C(=O)/C(=C\c2cccc(Cl)c2)Sc2ccccc21	43%
NC(=O)[C@H](Cc1ccccc1)N1CC[C@H]2CN(C(=O)C3CCCCC3)CC[C@H]2CC1=O	0
Cc1ccc(-c2noc(CCC(=O)NCCCN3CCCC3)n2)cc1	0
CN1CCN(CCCOc2ccc(C(C)(C)c3ccccc3)cc2)CC1	0
CCOC(=O)N1CCN(C(=O)CC2(c3ccccc3)CC(=O)N(CC3CCCCC3)C2=O)CC1 (stereo not drawn)	0
CC(=O)N1CCn2c3c(c4cc(C)ccc42)CCCC31 (stereo not drawn)	0
COC(=O)C[C@@H]1C(C(=O)OC)=CO[C@@H](O[C@@H]2O[C@H](CO)[C@@H](O)[C@H](O)[C@H]2O)/C1=C\COC(=O)/C=C/c1ccccc1	0
O=C(C1CCN(S(=O)(=O)c2cccnc2)CC1)N1CCN(c2ccccc2)CC1	0
CCc1nc(C)c(C(=O)NCCc2nncn2CC)s1	0
Cc1cc(NCCO)n2c(nc3ccccc32)c1C#N	0
Cc1ccc(OC2(C(=O)NC(C)Cc3cc(C)[nH]n3)CCNCC2)cc1 (stereo not drawn)	0
O=C1c2ccccc2C(=O)N1CN(C(=O)c1ccccc1)c1ccc(Br)cc1	0
COc1cccc(/C=C2/SC(N3CCCC3)=NC2=O)c1OC	0
CCC(C)c1ccc(OCCCCN2CCN(C)CC2)cc1 (stereo not drawn)	39%
Oc1ccccc1-c1nc(NCC2CCOC2)c2ccccc2n1 (stereo not drawn)	0
Cc1nnsc1C(=O)NC(C)c1cnn(-c2cccc3ccccc23)c1C (stereo not drawn)	0
SMILES	ST2 IL33 inh
O=S(=O)(c1ccc(Cl)c(Cl)c1Cl)N1CCOCC1	0
O=C(OCc1nc2ccccc2s1)c1ccc(F)cc1	0
COc1ccccc1NS(=O)(=O)c1ccc(Cl)cc1	0
C=CCOc1ccc(/C=c2\sc3nc(-c4ccncc4)nn3c2=O)cc1	0
CC(=O)Nc1ccc(C(=O)Nc2ccc(I)cc2)cc1	0
Cc1cc(Cl)ccc1N1C(=O)C(N2C(=O)c3ccc([N+](=O)[O-])cc3C2=O)C1c1cccs1 (stereo not drawn)	39.0%
COc1ccc(Cc2c(O)nc3n(c2=O)CCCS3)cc1	0
